Results with a measured potency or affinity are listed apart.
tested on: Staphylococcus aureus; settings: Concentration 32 ug.mL-1;; ASSAY_TEST Inhibition of Bacterial Growth; detection method Absorption (OD600); MEDIA CAMHB; plate type 384well; NBS; CORNING #3640; time 18 hr

Structure (SMILES) | Inhibition [%]
Cc1cc(C)c(NC(=O)Cn2nc3ccc(SC(C)(C)C)nn3c2=O)c(C)c1 | 11.62
O=C(Cn1nc2ccc(Sc3cccc(F)c3)nn2c1=O)NCc1ccc(C(F)(F)F)cc1 | 12.64
Cc1cccc(N(Cc2ccc(F)cc2)S(=O)(=O)c2cccn3c(C)nnc23)c1 | 15.38
COc1cccc(NC(=O)Cn2nc3c(=O)n(-c4ccc(Br)cc4)ccn3c2=O)c1 | -2.73
COc1ccc(N2CCN(C(=O)Cn3nc4c(Oc5ccccc5)nccn4c3=O)CC2)cc1 | 16.39
Cc1c(Cl)cccc1-n1ccn2c(=O)n(Cc3ccc(F)cc3)nc2c1=O | 2.79
CCc1ccc(NC(=O)Cn2c(=O)c3nnc(C(C)C)n3c3ccccc32)cc1 | 6.08
COc1ccc(CNC(=O)Cn2nc3c(N4CC(C)CC(C)C4)nccn3c2=O)cc1 (stereo unspecified) | 7.67
COc1ccc(NC(=O)Cn2nc3ccc(-c4ccccc4)nn3c2=O)cc1OC | 0.84
COc1ccc(-c2cc3c4nn(CC(=O)N5CCCc6ccccc65)c(=O)n4ccn3n2)cc1 | 6.07
Cc1ccccc1CN(c1ccc(C(C)C)cc1)S(=O)(=O)c1cccn2c(C)nnc12 | 9.54
COc1ccc(OC)c(NC(=O)Cn2nc3c4cc(-c5ccc(Cl)cc5)nn4ccn3c2=O)c1 | -2.94
C=Cc1ccc(CN(c2ccc(CC)cc2)S(=O)(=O)c2cccn3c(C)nnc23)cc1 | 9.91
CCc1ccccc1Sc1nccn2c(=O)n(CC(=O)NCc3cccs3)nc12 | 6.5
O=C(CSc1nnc2c(=O)n(-c3ccc(Br)cc3)ccn12)Nc1cc(F)ccc1F | 11.71
Cc1ccc(-c2cc3c4nn(CC(=O)Nc5c(C)cccc5C)c(=O)n4ccn3n2)cc1 | 9.95
Cc1cc(C)cc(Oc2nc3ccccc3n3c(=O)n(CC(=O)Nc4ccc5c(c4)OCO5)nc23)c1 | 0.02
Cc1ccc(Cn2c(=O)c3ccccc3n3c(=O)n(CC(=O)Nc4ccc5c(c4)OCCO5)nc23)cc1 | 6.52
COc1ccc(-c2cc3c4nnc(SCC(=O)Nc5ccc(C)c(F)c5)n4ccn3n2)cc1 | 0.86
CCOc1ccc(-n2ccn3c(SCC(=O)Nc4ccc(C)cc4Cl)nnc3c2=O)cc1 | 8.62
Cc1cc(C)cc(Oc2nccn3c(=O)n(CC(=O)Nc4ccc(Cl)cc4F)nc23)c1 | 18.94
CCCN(C)c1nccn2c(=O)n(CC(=O)Nc3cccc(Br)c3)nc12 | 10.78
COc1ccc(NC(=O)Cn2c(=O)c3nnc(C)n3c3ccccc32)cc1Cl | 14.24
COc1cc(-c2nnc3c(=O)n(Cc4ccc(Cl)cc4)ccn23)cc(OC)c1OC | 11.84
COc1ccc(N2CCN(C(=O)Cn3nc4ccc(-c5ccc(Cl)cc5)nn4c3=O)CC2)cc1 | 9.33
O=c1c2sccc2n2c(=O)n(Cc3ccccc3F)nc2n1CCc1ccccc1 | 9.4

tested on: Escherichia coli; settings: Concentration 32 ug.mL-1;; ASSAY_TEST Inhibition of Bacterial Growth; detection method Absorption (OD600); MEDIA CAMHB; plate type 384well; NBS; CORNING #3640; time 18 hr

Structure (SMILES) | Inhibition [%]
COc1ccccc1Cn1c(=O)c2sccc2n2c(=O)n(Cc3cccc(Br)c3)nc12 | -1.02
COc1ccc(NC(=O)Cn2c(=O)c3nnc(C(C)C)n3c3ccccc32)cc1Cl | 0.69
O=c1c2nn(Cc3ccc([N+](=O)[O-])cc3)c(=O)n2ccn1-c1ccccc1 | -1.5
COc1cccc(Oc2nccn3c(=O)n(CC(=O)Nc4ccc(OC)c(OC)c4)nc23)c1 | -2.07
CCOc1ccc(C(=O)CSc2nnc3c(=O)n(-c4ccc(F)cc4)ccn23)cc1 | 1.42
COc1cccc(NC(=O)Cn2c(=O)c3nnc(C(C)C)n3c3ccccc32)c1 | 0.77
O=C(CSc1nnc2c(=O)n(-c3ccc(Br)cc3)ccn12)Nc1ccc(F)cc1 | -1.5
COc1ccc(CN(c2ccc(OC)cc2)S(=O)(=O)c2ccc3nnc(C)n3c2)cc1 | -1.31
COc1cc(NC(=O)Cn2nc3c(N4CCCC4)nccn3c2=O)cc(OC)c1 | -2.57
O=S(=O)(c1ccc2nncn2c1)N(Cc1ccc(Cl)cc1)c1ccc2c(c1)OCO2 | -6.36
CCCCc1ccc(NC(=O)Cn2nc3c(N4CCN(c5ccccc5C)CC4)nccn3c2=O)cc1 | -13.2
N#CCn1nc2n(Cc3ccc(F)cc3)c(=O)c3ccccc3n2c1=O | -10.2
COc1ccc(CCn2c(=O)c3sccc3n3c(=O)n(Cc4c(F)cccc4Cl)nc23)cc1OC | -5.54
N#Cc1ccc(NC(=O)Cn2nc3c(SC4CCCCC4)nccn3c2=O)cc1 | -8.54
Cc1cc(C)c(NC(=O)Cn2nc3ccc(SC(C)(C)C)nn3c2=O)c(C)c1 | -0.74
O=C(Cn1nc2ccc(Sc3cccc(F)c3)nn2c1=O)NCc1ccc(C(F)(F)F)cc1 | -0.57
Cc1cccc(N(Cc2ccc(F)cc2)S(=O)(=O)c2cccn3c(C)nnc23)c1 | -0.37
COc1cccc(NC(=O)Cn2nc3c(=O)n(-c4ccc(Br)cc4)ccn3c2=O)c1 | -3.42
COc1ccc(N2CCN(C(=O)Cn3nc4c(Oc5ccccc5)nccn4c3=O)CC2)cc1 | 4.58
Cc1c(Cl)cccc1-n1ccn2c(=O)n(Cc3ccc(F)cc3)nc2c1=O | -11.88

Structure (SMILES) | Inhibition [%]
CCc1ccc(NC(=O)Cn2c(=O)c3nnc(C(C)C)n3c3ccccc32)cc1 | 6.05
COc1ccc(CNC(=O)Cn2nc3c(N4CC(C)CC(C)C4)nccn3c2=O)cc1 (stereo unspecified) | -5.82
COc1ccc(NC(=O)Cn2nc3ccc(-c4ccccc4)nn3c2=O)cc1OC | -8.27
COc1ccc(-c2cc3c4nn(CC(=O)N5CCCc6ccccc65)c(=O)n4ccn3n2)cc1 | 1.46
Cc1ccccc1CN(c1ccc(C(C)C)cc1)S(=O)(=O)c1cccn2c(C)nnc12 | -1.18
COc1ccc(OC)c(NC(=O)Cn2nc3c4cc(-c5ccc(Cl)cc5)nn4ccn3c2=O)c1 | -2.51
C=Cc1ccc(CN(c2ccc(CC)cc2)S(=O)(=O)c2cccn3c(C)nnc23)cc1 | -2.55
CCc1ccccc1Sc1nccn2c(=O)n(CC(=O)NCc3cccs3)nc12 | -12.39
O=C(CSc1nnc2c(=O)n(-c3ccc(Br)cc3)ccn12)Nc1cc(F)ccc1F | -2.54
Cc1ccc(-c2cc3c4nn(CC(=O)Nc5c(C)cccc5C)c(=O)n4ccn3n2)cc1 | 0.29
Cc1cc(C)cc(Oc2nc3ccccc3n3c(=O)n(CC(=O)Nc4ccc5c(c4)OCO5)nc23)c1 | -5.83
Cc1ccc(Cn2c(=O)c3ccccc3n3c(=O)n(CC(=O)Nc4ccc5c(c4)OCCO5)nc23)cc1 | 1.04
COc1ccc(-c2cc3c4nnc(SCC(=O)Nc5ccc(C)c(F)c5)n4ccn3n2)cc1 | -1.39
CCOc1ccc(-n2ccn3c(SCC(=O)Nc4ccc(C)cc4Cl)nnc3c2=O)cc1 | -1.13
Cc1cc(C)cc(Oc2nccn3c(=O)n(CC(=O)Nc4ccc(Cl)cc4F)nc23)c1 | 4.01
CCCN(C)c1nccn2c(=O)n(CC(=O)Nc3cccc(Br)c3)nc12 | -4.19
COc1ccc(NC(=O)Cn2c(=O)c3nnc(C)n3c3ccccc32)cc1Cl | 3.26
COc1cc(-c2nnc3c(=O)n(Cc4ccc(Cl)cc4)ccn23)cc(OC)c1OC | -0.28
COc1ccc(N2CCN(C(=O)Cn3nc4ccc(-c5ccc(Cl)cc5)nn4c3=O)CC2)cc1 | -1.38
O=c1c2sccc2n2c(=O)n(Cc3ccccc3F)nc2n1CCc1ccccc1 | 0.41

From ChEMBL document CHEMBL4513146, “CO-ADD screening of Karazin Kharkiv National University (Ukraine) compounds”
